The term viability denotes a read-out of living cells in per cent, often relative to untreated cells. As usually defined, the inhibition is the drop in the measured response relative to a control, in per cent.

The structures appear in SMILES notation. The source made the active and inactive calls. Rule as the data show it: active = inhibition above about 31%; inactive = the rest.

The nature of one assay: MRP1 drug-resistance reversers in H69AR cells – cell-based, doxorubicin co-treatment, pilot screen (AID 601). The conditions noted are these: H69AR cells, CellTiter-Glo, 72 h; compound alone cytotoxicity; at 10 µM.
Regarding `CCOC(=O)c1cc(CC)sc1NC(=O)CCC(=O)O`, the viability amounted to 93.8%.

In the case of `O=C(NCC(c1cccnc1)N1CCOCC1)c1cccs1` (stereo not given), the viability is 92.5%.

For `O=c1cc(-c2ccccc2)[nH]c2nc3ccccc3n12`, the viability was 9.48%.

Consider `O=C(c1ccccc1-c1ccccc1)N1CCN(c2ccccn2)CC1`, for which the viability was 16%.

With `CCc1ccccc1NC(=O)CSc1nc2n[nH]c(C)c2c(=N)n1-c1ccc(OC)cc1`, the viability is 80%.

Turning to `Cc1cccc(C)c1NC(=O)CC(NCc1ccco1)C(=O)O` (stereo not given), the viability was determined as 109%.

Regarding `Cc1noc(NS(=O)(=O)c2ccc(N3C(=O)c4ccccc4C3=O)cc2)c1C`, the viability amounted to 107%.

For `O=C(NC(C(=O)c1ccccc1)n1ccc(=O)[nH]c1=O)c1ccccc1` (stereo not given), the viability came out at 91.2%.

With `CCc1nnc(NC(=O)NCN2C(=O)C3C4C=CC(C4)C3C2=O)s1` (stereo not given), the viability is 95.5%.

On to `Cc1cc(C)c(C)c(S(=O)(=O)Nc2ccc(O)cc2)c1C`, for which the viability is 96.8%.

For the molecule `COc1cccc(C(c2nnnn2CCc2ccccc2)N2CCN(c3ccccc3)CC2)c1OC` (stereo not given), the viability was determined as 83.1%.

In the case of `O=C(CSc1nc(-c2ccccc2)cs1)NCc1ccco1`, the viability is 94.8%.

`Cc1cccc2cc(CN(CCCO)C(=O)Nc3ccc(Cl)cc3)c(=O)[nH]c12`: the viability worked out at 77.1%.

As for `O=C(O)c1oc2ccccc2c1-n1cccc1`, the viability is 96.8%.

For `O=C1CCc2cc(S(=O)(=O)N3CCC(C(=O)Nc4nccs4)CC3)ccc2N1`, the viability amounted to 85.3%.

On to `CC(=O)N1C(=O)C2(C(C#N)=C(N)Oc3cc(C)oc(=O)c32)c2ccccc21` (stereo not given), for which the viability turned out to be 88.1%.

`CCOc1ccc(C(=O)N2CCN(c3ccccc3)CC2)cc1OCC`: the viability stood at 83.5%.

Take `O=C(Cn1cnc2c(nnn2Cc2ccccc2)c1=O)c1ccc(Cl)cc1`: the viability is 97.1%.

With `CCCNS(=O)(=O)c1ccc(OCC(=O)NCc2ccc3c(c2)OCO3)cc1`, the viability is 94.1%.

Turning to `COCCN(C(=O)CCC(=O)Nc1ccccn1)C(C(=O)NC1CCCC1)c1ccc(OC)cc1` (stereo not given), the viability came out at 111%.

Regarding `Cn1c(=O)n(CC(=O)OCc2ccccc2)c(=O)c2c1nc1n2CCCN1C1CCCCC1`, the viability came to 78.7%.

Consider `CCOc1ccc(-c2nnn(CCC(=O)O)n2)cc1OC`, for which the viability was 102%.

The nature of another assay: yeast transport mutant growth inhibition pilot in 384-well plates, post-Golgi transport modulator project (AID 636). The conditions noted are these: absorbance 615 nm, about 18 h, stronger effect = higher value.
As to `CC1=C(C(=O)OCCOC(C)C)C(c2cc3c(cc2Br)OCO3)C2=C(CCCC2=O)N1` (stereo not given), the inhibition is -2.8% (inactive).

`O=C(NCC(c1cccnc1)N1CCN(c2ccccc2)CC1)c1ccc2c(c1)OCO2` (stereo not given): the inhibition was -4.46% (inactive).

Consider `CCOC(=O)C(NC(C)=O)(NS(=O)(=O)c1ccccc1)C(F)(F)F` (stereo not given), for which the inhibition was -4.16% (inactive).

Consider `CC(C)(C)Nc1nc(NC(C)(C)C)nc(-n2ccnc2)n1`, for which the inhibition is -0.26% (inactive).

For `Cc1nc2c3cnn(-c4ccccc4)c3ncn2n1`, the inhibition was -3.87% (inactive).

`CCOC(=O)C1CCN(c2c(Nc3ccc4c(c3)OCCO4)c(=O)c2=O)CC1`: the inhibition was 1.03% (inactive).

Regarding `Cc1ccc(SCc2[nH]nc3c2C(c2ccc(C)o2)C(C#N)=C(N)O3)cc1` (stereo not given), the inhibition is -7.03% (inactive).

Consider `CCOC(=O)N1CCN(C(=O)CCc2ccc(S(=O)(=O)NCCc3ccccc3)cc2)CC1`, for which the inhibition is -0.13% (inactive).

For the molecule `O=C(CSc1nnnn1-c1ccc(Cl)cc1)NC(=O)Nc1ccc2c(c1)OCCO2`, the inhibition was -6% (inactive).

On to `CCCCn1c(CN2CCN(c3cccc(Cl)c3)CC2)nc2c1c(=O)n(C)c(=O)n2C`, for which the inhibition was -4.74% (inactive).

`COc1ccc(Cn2c(CCCO)nc3ccccc32)cc1OC`: the inhibition is -7.67% (inactive).

As to `CC1(C)NC(=O)N(CC(O)CN(Cc2ccccc2)Cc2ccccc2)C1=O` (stereo not given), the inhibition is -4.59% (inactive).

On to `Cc1cc(C)n(C(=O)CNC(=O)C2COc3ccccc3O2)n1` (stereo not given), for which the inhibition is -4.74% (inactive).

Regarding `CCOC(=O)c1ccc2[nH]c(C)c(CN3CCN(C)CC3)c(=O)c2c1`, the inhibition is -7.03% (inactive).

Regarding `Cc1cc(=O)n(C)c(=O)n1CCCNc1ccccc1`, the inhibition is 0% (inactive).

Turning to `S=c1[nH]nc(-c2cccc(Br)c2)o1`, the inhibition is -1.58% (inactive).

In the case of `Cc1ccc(S(=O)(=O)N2CCN(CCO)CC2)cc1-c1nnc2c3ccccc3c(C)nn12`, the inhibition was -5.07% (inactive).

Turning to `CC1=C(C(=O)Nc2ccccc2)C(c2ccco2)C(C#N)=C(SCC(=O)Nc2cccc(C)c2C)N1` (stereo not given), the inhibition was -4.93% (inactive).

As for `CCOC(=O)c1cc(CC)sc1NC(=O)CCC(=O)O`, the inhibition is -6.13% (inactive).

On to `O=C(NCC(c1cccnc1)N1CCOCC1)c1cccs1` (stereo not given), for which the inhibition was -2.24% (inactive).

As to `O=c1cc(-c2ccccc2)[nH]c2nc3ccccc3n12`, the inhibition is -2.76% (inactive).

Turning to `O=C(c1ccccc1-c1ccccc1)N1CCN(c2ccccn2)CC1`, the inhibition is -6.76% (inactive).

In the case of `CCc1ccccc1NC(=O)CSc1nc2n[nH]c(C)c2c(=N)n1-c1ccc(OC)cc1`, the inhibition is -5.92% (inactive).

(Values after PubChem BioAssay.)
